Experimental data from PubChem BioAssay (NCI).
Values joined by “and” are separate entries in the source; they are usually repeats but may differ in a detail not shown here. Identical values can stand only once. About 83,000 compounds went through this panel and 20% of them were active in at least one assay; those are over-represented in the sample as a whole.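 Method: cells in 96-well plates; compound added at one concentration; 48 h incubation; percent growth measured; values under 10 scored active.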 Unmarked numbers belong to inactive results. Active and inactive are the calls of the source.

Test system: MDA-MB-468 breast
Assay: NCI-60 one-dose screen, 48 h (100 = growth as untreated, 0 = no growth, -100 = all killed)
Details: 10 µM unless noted

Structure (SMILES) | growth
COc1cc(-c2nn(-c3ccc(NC(=O)NCCCNC(=O)c4ccccc4)cc3)cc2-c2ccncc2)ccc1Cl | 9.32% (active)
CC(C)(C)NCCC(O)c1cc(C(F)(F)F)nc2c(C(F)(F)F)cccc12 (centres undefined) | 70.9%
COc1cc(-c2nn(C(C)(C)C)cc2-c2ccnc(NCCCNS(=O)(=O)c3ccc(C)cc3)n2)ccc1Cl | 79%
Cn1c(=O)c(S(=O)(=O)c2ccccc2)cc2ccc3c(cnn3-c3ccc(Cl)cc3)c21 | 72.3%
O=C(c1ccccc1)C(Br)[N+](=O)[O-] (centres undefined) | 114%
COc1cccc(C2CC(=O)Nc3c2c(C)nn3-c2nc3ccccc3[nH]2)c1OC (centres undefined) | 71.5%
NC[C@@](O)(c1ccc(Cl)cc1)c1ccc(-c2cn[nH]c2)cc1 | -40.9% (active)
Cn1cc(-c2csc(-c3c[nH]c4ccccc34)n2)c2ccnc(Cl)c21 | -9.03% (active)
CN(C)C(=O)c1ccccc1-n1cnc2ccccc2c1=O | 100%
CC[C@]12C=CCN3CC[C@@]4(c5cc(NC(=O)CCC(=O)O[C@H]6CC[C@H]7[C@@H]8CC[C@H]9CC(=O)CC[C@]9(C)[C@H]8CC[C@]67C)c(OC)cc5N(C)[C@H]4[C@@](O)(C(=O)OC)[C@@H]1OC(C)=O)[C@@H]32 | 73%
COc1ccc(/C(=N\NC(N)=S)c2ccc(Cl)cc2)cc1OC | 15.9%
CCCCCCCCCCn1cc[n+](C)c1 | -42.1% (active)
COc1cc(C2=NN(C(C)=O)C(c3ccc(N4CCOCC4)cc3)C2)cc(OC)c1OC (centres undefined) | 96.7%
CCCCOC(=O)c1ccc(C(C)C)cc1 | 100%
CCCC(F)C(=O)O (centres undefined) | 108%
CCCc1c(C)c2sc(=O)[nH]c2[nH]c1=O | 99.4%
O=[N+]([O-])c1cccc(CN(Cc2cccc([N+](=O)[O-])c2O)c2ccccc2)c1O | 108%
COc1ccc(C(=O)C(=O)c2ccccc2)cc1 | 101%
CCOC(=O)CCC(NC(=O)c1ccc(N)cc1)C(=O)OCC (centres undefined) | 102%
O=C(CN1CCOCC1)N1CCOCC1 | 108% and 116%

Structure (SMILES) | growth
C/C(Cc1ccccc1)=N\O | 106%
CCC(=O)Nc1ccc(-c2nc(-c3cccc(O)c3)c(-c3ccnc(Br)c3)[nH]2)cc1 | 30.5%
COc1cc(CNCCCN2C(=O)c3ccc4c5c(ccc(c35)C2=O)C(=O)N(CCCNCc2cc(OC)c(OC)c(OC)c2)C4=O)cc(OC)c1OC | -93.3% (active)
O=C1c2c(O)cc(O)cc2O[C@@H](c2ccc(O)cc2)[C@@H]1c1c(O)cc(O)c2c(=O)cc(-c3ccc(O)c(O)c3)oc12 | 113%
CCOC(=O)c1sc(NC(=O)c2cc(OC)c(OC)c(OC)c2)nc1C | 92.2%
COc1ccc2[nH]c(O)c(/C=c3/cc4c(c(-c5ccc(F)cc5)n3)=Nc3ccccc3-4)c2c1 | 67.4%
O=C1c2cccc(NCCN=Cc3cc(O)ccc3O)c2C(=O)c2c(NCCN=Cc3cc(O)ccc3O)cccc21 | -85.8% (active)
CC(=O)N1CC(Nc2ccc(OC(F)(F)F)cc2)=CC1=O | 13.8%
CCOc1nc(-c2ccccc2)cc2c(O)c(C(=O)n3nc(C)cc3C)[nH]c(=O)c12 | 99.1%
O=C(Cn1cc(CN2CCCCCC2)nn1)Nc1ccc2c(ccn2Cc2ccccc2)c1 | 74.9%
COc1ncc(-c2ccc3nccc(C#CCCCCC(=O)NO)c3c2)cc1NS(=O)(=O)c1ccc(F)cc1F | -37.1% (active)
CC[C@H](C)C(=O)O[C@H]1C[C@@H](C)C=C2C=C[C@H](C)[C@H](CC[C@@H]3C[C@@H](O)CC(=O)O3)[C@H]21 | 103%
Oc1c(I)cc(I)cc1CNCc1ccccn1 | 29.3%
O=C1C(Cl)=C(Nc2ccc(S(=O)(=O)N3CCOCC3)cc2)C(=O)c2ccccc21 | 74.1%
CCCCCCCC/C=C/CCCCCCCC1=NC(C)(C)CN1CCO | -64.5% (active)
Cc1nn(-c2ccccc2)c2nc(N)c(C3=NCCO3)nc12 | 113%
CCN1CCN(c2nc(NNC(=O)c3cccc(OC)c3)nc(N3CCN(C(c4ccccc4)c4ccccc4)CC3)n2)CC1 | 54.7%
COc1ccc2c(NCCCCCCCCNc3c4ccccc4nc4cc(OC)ccc34)c3ccccc3nc2c1 | -100% (active)
CCCCCCCCCCCCCCCCCCNC(=O)[C@H]1CSC(c2ccc(OC)cc2O)N1 (some centres undefined) | 115%
